Molecules are shown by their SMILES. This is part of a sample that, as a whole, favours compounds with a hit. Of some 83,000 tested, about 20% had one in any assay.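 The test compound was applied at a single concentration to cells in 96-well plates for 48 hours, and percent growth was recorded.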 Active and inactive are the calls of the source. The calls were made as follows: active = growth percent below 10; inactive = the rest.

This assay has as its system HL-60(TB) leukemia. As to the kind of experiment: NCI-60 one-dose screen, 48 h (100 = growth as untreated, 0 = no growth, -100 = all killed). As to conditions: 10 µM unless noted.
In the case of `O=C1c2cccnc2C(=O)c2c1c(C(=O)OCCc1ccccn1)c1ccccn21`, the growth was -19.5% (active). The result for `CN(CCCCCl)P(=O)(OCc1ccc([N+](=O)[O-])o1)C(F)(F)c1ccc(CC(=O)NC[C@@H](O)/C=C\[C@@H](O)[C@H](CO)Cc2ccccc2)cc1` (stereo partly drawn) reads 80.3% (inactive); that for `CCN(CC)CCNc1ccc(CO)c2oc3cc(Cl)ccc3c(=O)c12`, 111% (inactive).

For the origin of these results see PubChem BioAssay (NCI).
